{
  "source": "PubChem BioAssay (NCI)",
  "note": "The panel holds about 83,000 compounds, 20% with a hit somewhere; the sample as a whole holds those more often.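 Percent growth is the endpoint: 0 to 100 indicates growth inhibition (40 means 60% inhibition), 0 means no net growth, and negative values indicate cell death.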 Active and inactive are the calls of the source. How the source made its calls: active means growth percent below 10; inactive means the rest.",
  "data": [
    {"tested_on": "HL-60(TB) leukemia", "test": "NCI-60 one-dose screen, 48 h (100 = growth as untreated, 0 = no growth, -100 = all killed)", "details": "10 µM unless noted", "values": [
      {"smiles": "CCOC(=O)c1sc2nc(-c3cccc(OC)c3)nc(N3CCOCC3)c2c1C", "growth": "101% (inactive)"},
      {"smiles": "N#CCCCCCn1c2ccccc2c2c3c(c4c5ccccc5[nH]c4c21)C(=O)N(O)C3=O", "growth": "-46% (active)"},
      {"smiles": "Cc1cc(N/N=C/c2ccccn2)nc2ccccc12", "growth": "-12.8% (active)"},
      {"smiles": "COc1cc(-c2nn(-c3cccc(NC(=O)Nc4ccc(Cl)c(Cl)c4)c3)cc2-c2ccncc2)ccc1Cl", "growth": "-18.1% (active)"}
    ]}
  ]
}
